# aSyn rescue – rescues yeast growth from alpha-synuclein toxicity; Yeast expressing alpha-synuclein, growth rescue, BacTiter-Glo, 24 h; Potency, µM (titrated, usually from 46.1 µM), inactives show at the top dose growth rescue (activation), actives largely listed as activators; 370,000 compounds, 0.14% hits; AID 652106; note: % of control where 0% means no effect; nearly all actives have a fitted effect of over 65% in size
#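 Readout is rescue of growth in alpha-synuclein-expressing yeast, so inhibitors of toxicity appear as activators. Growth after 24 hr at 30 deg C in galactose medium is quantified by luminescence.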
# Abeta yeast res – restores growth of yeast expressing A-beta42 peptide | yeast expressing A-beta42, growth rescue, OD600, 48 h; response scale: 0% DMSO, 100% iron-clioquinol control | Potency, µM (titrated, usually from 46.1 µM), most hits filed as activators | 410,000 compounds, 0.063% hits; note: nearly all actives have a fitted effect of over 55% in size
#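 Growth rescue measured by 600 nm absorbance after 48 h yeast culture at 30 C with compound. Values normalized between DMSO and an equimolar ferric chloride plus clioquinol control.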
# A-T KAP1 phos – candidate therapy for ataxia-telangiectasia. F2112 A-T fibroblasts, KAP-1 phosphorylation AlphaLISA; neocarzinostatin DNA damage 30 min before lysis. Potency, µM (doses to about 57.5 µM), without a hit: at the top dose activation, usual class: activators. 320,000 compounds, 0.19% hits; note: % of control where 0% means no effect; nearly all actives have a fitted effect of over 45% in size
#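 ATM-like activity read as KAP-1 phosphorylation via AlphaLISA donor/acceptor antibody pairs after lysis and 6 hr at 25C. Cells were ATM-null patient fibroblasts (F2112, hTERT), dosed 60 min, then exposed to the DSB inducer NCS for 30 min.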
# TDP-43 yeast inh – inhibitors of TDP-43 toxicity in yeast. AID 652104. 410,000 compounds, 1.8% hits. Potency, µM (titrated, usually from 46.1 µM), without a hit: at the highest dose growth rescue (activation), hits mostly activators. TDP-43 expressing yeast growth rescue, BacTiter-Glo, 24 h; note: % of control where 0% means no effect; nearly all actives have a fitted effect of over 50% in size
#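 Galactose-induced TDP-43 yeast, OD600=0.02, compound pinned; 24 hr, 30 deg C; BacTiter-Glo luminescence for growth. Inhibitors of TDP-43 toxicity read as activators.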
# Mito fusion yeast – mitochondrial division inhibition or fusion activation; S. cerevisiae fusion-defective mutant growth rescue, CellTiterGlo 48 h; Potency, µM (doses to about 46.1 µM), for inactives: at the top dose growth rescue (activation), most hits filed as activators; 320,000 compounds, 0.23% hits; AID 485298; note: % of control where 0% means no effect; nearly all actives have a fitted effect of over 45% in size
#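 Luminescent cell viability in 1536-well qHTS format served as the measure of rescued growth in ts fusion-mutant S. cerevisiae cultured on non-fermentable YPEG for 48 hours at 37C.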
# FUS yeast rescue – rescues growth of FUS-expressing yeast; S. cerevisiae FUS-expressing, growth rescue, OD600, 24 h; Potency, µM (highest dose often 76.6 µM), usual class: activators; 390,000 compounds, 0.24% hits;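 note: plate controls were DMSO vehicle for no effect and reference control for full effect; nearly all actives have a fitted effect of over 55% in size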
#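 Cultures pregrown in 2.5% raffinose medium are shifted to minimal medium containing 2% galactose to express toxic FUS. Compounds are tested at several concentrations. After 24hr at 30C, growth is quantified at 600 nm absorbance.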
# The depositor's hits bear a star; i = inactive; ? = inconclusive; · = not tested or not shown; [ ] = another dose, or the depositor's remark. The list is not random: actives were taken first. Their share in the collection is about 2.4%. Calls come from the whole dose curve; as a rule, active = well fitted curve in the direction sought with a large enough effect; inconclusive = small, poorly fitted or top-dose-only effect, or another doubt; inactive = no such curve, though single readings can be large; an effect the other way counts as inactive or inconclusive. Potency is the fitted concentration of half-maximal effect.
SMILES,aSyn rescue,Abeta yeast res,A-T KAP1 phos,TDP-43 yeast inh,Mito fusion yeast,FUS yeast rescue
CC(C)(C)c1ccc(-c2nnc(SCC(=O)Nc3ccc4cn[nH]c4c3)n2-c2ccc(Cl)cc2)cc1,·,·,·,·,·,i
CC(OC(=O)c1cc(-c2cccnc2)nc2ccccc12)C(=O)Nc1ccc2ccccc2c1 (stereo not drawn),8.9%,i,3.8%,-6.5%,2.8%,5.62µM*
O=C(NCC1CCCO1)c1ccccc1NS(=O)(=O)c1cccc([N+](=O)[O-])c1 (stereo not drawn),?,i,4.2%,7.5%,·,i
COc1ccc(-n2nc([N+](=O)[O-])c(=NCCc3ccc(Cl)cc3)n2O)cc1,9.3%,i,-7.2%,3.8%,7.8%,i
CCCCc1ccc(NC(=S)NCC2CCCO2)cc1 (stereo not drawn),-11.9%,12.6µM*,-0.6%,-2.5%[0.397 µM],17.7%,i
COc1ccc(C)cc1NC(=O)CSc1nnc(COc2ccc(C)cc2)n1Cc1ccco1,0.8%,i,4.3%,15.8µM*,-0.6%,i
O=C(Nc1nc(-c2ccncc2)cs1)C1c2ccccc2Oc2ccccc21,-1.0%,i,7.9%,-7.9%,11.2µM*,?
Cn1cnc([N+](=O)[O-])c1S(=O)(=O)Oc1ccc(Cl)cc1,-24.2%,i,·,3.16µM*,·,i
COc1ccc(CNC(=O)c2cc(-c3cccs3)on2)cc1,-4.1%,i,10.2%,5.62µM*,-5.3%,i
O=c1[nH]nc(CNc2ccc(OC(F)(F)F)cc2)c2ccccc12,-4.6%,i,2.9%,14.1µM*,-1.0%,i
Cc1ccccc1-c1noc(-c2cc(C(C)C)[nH]n2)n1,·,i,·,15.9%,·,i
Cc1cc(C)c2sc(N(Cc3cccnc3)C(=O)CCS(=O)(=O)c3ccccc3)nc2c1,·,i,·,4.5%,·,i
COc1cc(C(O)c2nc(-c3cc(F)cc(F)c3)cs2)ccc1F (stereo not drawn),?,?,·,35.5µM*,·,i
CC(C)c1cccc(-c2csc(C(O)c3ccc(F)c(F)c3)n2)c1 (stereo not drawn),-29.2%,i,·,-72.2%,·,i
O=C(CCCCCn1c(=O)[nH]c2ccsc2c1=O)NCc1ccccc1,·,i,·,10.1%,·,i
Cc1ccc(C2(c3noc(CN(C)Cc4cccnc4)n3)CCCC2)cc1,-1.1%,i,6.7%,0.6%,28.2µM*,i
CCN1CCCC1CN(Cc1cc2cc(C)ccc2[nH]c1=O)C(=O)Nc1ccccc1OC (stereo not drawn),-0.8%,i,2.8%,-5.8%,11.2%,22.4µM*
CC(=O)c1ccc(NC(=O)Cn2nc(N3CCN(c4ccccc4)CC3)ccc2=O)cc1,·,i,·,0.0%,·,i
COC(=O)C1CCN(C(=O)CN2CCC(C(=O)c3ccc(C)cc3)CC2)CC1,·,·,·,·,·,i
O=C(NCc1cccc(Cl)c1)c1cc(COc2ccc3ncccc3c2)on1,-10.9%,i,5.2%,14.1µM*,7.8%,i
O=C(O)CCCCCCCCc1cn(CCc2c[nH]c3ccccc23)nn1,-9.8%,i,-6.3%,12.6µM*,-12.9%,i
COc1cc2nc(N3CCN(C)CC3)nc(NC3CCN(C)CC3)c2cc1OC,-8.6%,·,·,·,·,·
CCC(=O)N1N=C(c2cccs2)CC1c1ccc(OC)cc1 (stereo not drawn),2.4%,i,4.2%,?,2.9%,i
O=C(NNC(=S)Nc1ccccc1)c1cc(-c2cccnc2)nc2ccccc12,-3.2%,i,-6.0%,?,-0.2%,i
COc1cc(C2CC(=O)Nc3c2c(=O)[nH]c2nc4ccccc4n32)ccc1O (stereo not drawn),-1.2%,i,·,-7.3%,·,i
Clc1ccc(C(Cn2ccnc2)OCc2c(Cl)cccc2Cl)c(Cl)c1 (stereo not drawn),?,i,1.8%,?,6.31µM*,i
CCc1nnc2n1N(C(C)=O)C(c1ccc(C(C)(C)C)cc1)=C(C(C)=O)S2,·,i,·,26.6%,·,i
COc1ccc(/C=C2\SC(=O)NC2=S)cc1OC,-15.9%,i,-8.0%,8.91µM*,17.8%,i
